Source: PubChem BioAssay (NCI)
About 83,000 compounds went through this panel and 20% of them were active in at least one assay; those are over-represented in the sample as a whole.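 48-hour exposure, single concentration, 96-well plates; percent growth endpoint where 0 means no net growth. Active: below 10.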 A number with no mark means an inactive call. Calls of active or inactive are those of the source.

What was measured:
Test in all cases: NCI-60 one-dose screen, 48 h (100 = growth as untreated, 0 = no growth, -100 = all killed)
Conditions in all cases: 10 µM unless noted
SR leukemia = tested on: SR leukemia
RPMI-8226 leukemia = tested on: RPMI-8226 leukemia
OVCAR-8 ovarian = tested on: OVCAR-8 ovarian
OVCAR-5 ovarian = tested on: OVCAR-5 ovarian
OVCAR-4 ovarian = tested on: OVCAR-4 ovarian
SK-OV-3 ovarian = tested on: SK-OV-3 ovarian
OVCAR-3 ovarian = tested on: OVCAR-3 ovarian
HS 578T breast = tested on: HS 578T breast
NCI/ADR-RES ovarian = tested on: NCI/ADR-RES ovarian
T-47D breast = tested on: T-47D breast
BT-549 breast = tested on: BT-549 breast
MDA-MB-435 melanoma = tested on: MDA-MB-435 melanoma
SW-620 colon = tested on: SW-620 colon
MCF7 breast = tested on: MCF7 breast
HCT-116 colon = tested on: HCT-116 colon
HCC-2998 colon = tested on: HCC-2998 colon
KM12 colon = tested on: KM12 colon
IGROV1 ovarian = tested on: IGROV1 ovarian

Structure (SMILES) | growth (SR leukemia) | growth (RPMI-8226 leukemia) | growth (OVCAR-8 ovarian) | growth (OVCAR-5 ovarian) | growth (OVCAR-4 ovarian) | growth (SK-OV-3 ovarian) | growth (OVCAR-3 ovarian) | growth (HS 578T breast) | growth (NCI/ADR-RES ovarian) | growth (T-47D breast) | growth (BT-549 breast) | growth (MDA-MB-435 melanoma) | growth (SW-620 colon) | growth (MCF7 breast) | growth (HCT-116 colon) | growth (HCC-2998 colon) | growth (KM12 colon) | growth (IGROV1 ovarian) [%]
Cn1cc(-c2csc(-c3cn(C)c4ccccc34)n2)c2cnccc21 | -0.518% (active) | -18.6% (active) | 27.4% | 77.4% | 68.1% | 105% | 43.9% | 97.5% | 41.8% | 67.4% | 87.8% | -79.4% (active) | -47.6% (active) | 10.5% | -74.6% (active) | -63.4% (active) | 26.6% | –
CCOC(=O)/C(=C(/C)NCC(C)C)c1cc(O)c(O)c2c(C)cc(=O)[nH]c12 | 18.4% | 19.2% | 23.8% | 86.6% | 25.8% | 84.4% | 6.74% (active) | 79.5% | – | 34.7% | 63% | 60.9% | 31.8% | 29.4% | 10.1% | 61.9% | 61.5% | –
COc1cc(-c2ccc[nH]2)[nH]c1/C=C1\N=C(C)C(CC(=O)OCC(C)(C)C)=C1C | -54.2% (active) | -49.6% (active) | -60.8% (active) | -55.1% (active) | -91.5% (active) | -57.3% (active) | -98% (active) | -24.8% (active) | -65.8% (active) | -58.7% (active) | -87.7% (active) | -81.9% (active) | – | -74.1% (active) | -90.4% (active) | -81.4% (active) | -90% (active) | –
O=C(Cn1nc(-c2cccc3ccccc23)ccc1=O)NCc1cccc(Cl)c1 | 22.2% [50 µM] | 23.7% [50 µM] | 39.5% [50 µM] | 67.8% [50 µM] | 41.4% [50 µM] | 61.5% [50 µM] | 38.6% [50 µM] | 61.6% [50 µM] | 27.1% [50 µM] | 9.17% [50 µM] (active) | 44.3% [50 µM] | 45.5% [50 µM] | 55% [50 µM] | 20.1% [50 µM] | 33.5% [50 µM] | 54.6% [50 µM] | 41.7% [50 µM] | –
Cc1ccc(O)c(NC(=O)c2cccc(Nc3ccnc(C(F)(F)F)c3)c2)c1 | 39.8% | -1.23% (active) | 73.2% | 87.1% | 45.3% | 72.9% | 93.2% | 93% | 40.2% | 21% | 57.9% | 60.2% | 90.8% | 40.7% | 34.9% | 74.3% | 75.9% | –
CN1CCN(Cc2ccc(NC(=O)c3cncc(C#Cc4cnc(N)cc4C#N)c3)cc2C(F)(F)F)CC1 | 1.8% (active) | 12.7% | 22.6% | 15.8% | 23.2% | -14.6% (active) | 28.4% | -8.07% (active) | 66.3% | 24.7% | 37.5% | 2.03% (active) | -2.02% (active) | 18.7% | 1.47% (active) | 22.5% | 5.45% (active) | –
CCC(C)(C)c1ccc(Nc2ccc(Nc3ccc(C(C)(C)CC)cc3)cc2)cc1 | 87.7% | 76.8% | 87.7% | 93.8% | 89.2% | 89.7% | 89.9% | 88.9% | 91.7% | 58.4% | 133% | – | 85.5% | 80% | 60.5% | 101% | 89.9% | –
N#Cc1c(-c2ccc(Br)cc2)nc2c(N=Nc3ccc(S(N)(=O)=O)cc3)c(N)nn2c1N | 41.2% | -13.6% (active) | 46.6% | 72.3% | 61.2% | 82.8% | 55.3% | 45.1% | 97% | 31.5% | 73.8% | 56.2% | 44.1% | 31.6% | 24.9% | 61.8% | 51.8% | –
CSc1nc2ccc(C)cc2cc1/C=C1/C=C(c2ccccc2)NC1=O | 10.1% | 57.3% | 55.5% | 63.9% | -51.9% (active) | 76.2% | 6.24% (active) | 28.9% | – | -0.11% (active) | 76% | 30.9% | 34.9% | 48.1% | 9.26% (active) | 83.4% | 70.4% | 25.6
CNC(=O)c1cc(Oc2ccc3c(c2)sc2nc(-c4cc(C(F)(F)F)cc(C(F)(F)F)c4)cn23)ccn1 | 34% | 50.1% | 36.1% | 91.4% | 24.8% | 46.7% | 68.3% | 49.4% | – | 30.6% | 52.9% | – | 64.9% | 51.1% | 36.3% | 74.3% | 69.5% | 74.1
CC1(C)CC[C@]23CC[C@]4(C)[C@H](CC[C@@H]5[C@@]6(C)C/C(=C/O)C(=O)C(C)(C)[C@@H]6CC[C@]54C)[C@H]2[C@H]1OC3 | 95.1% | 100% | 104% | 107% | 111% | 110% | 121% | 111% | – | 114% | 111% | 97.7% | – | 85.7% | 105% | 110% | 114% | 106
NS(=O)(=O)c1ccc(C(=O)NN2C(=O)c3ccccc3C2=O)cc1 | 105% | 109% | 107% | 110% | 113% | 117% | 108% | 102% | 112% | 98.4% | 109% | 103% | 104% | 96.1% | 110% | 108% | 102% | –
COc1cc(Cc2cc(OC)c(O)c(OC)c2)cc(OC)c1O | 28% | 92.7% | 100% | 112% | 107% | 98.3% | 96.2% | 92.3% | 52.8% | 109% | 87.8% | – | 41.4% | 68.1% | 85.6% | – | 55.7% | –
COc1ccc2c(c1)CC[C@@H]1[C@@H]2CC[C@]2(C)C3C(=CC(COC(C)=O)C4C(=O)N(c5ccc(Cl)cc5)C(=O)C43)C[C@@H]12 (stereo not given in full) | 35.4% | 61.8% | 107% | 78.4% | 101% | 125% | 110% | 110% | 102% | 105% | 116% | 111% | 104% | 108% | 85.2% | 92.9% | 102% | –
O=S(=O)(N=C1C(Cl)=C(Cl)C(=NS(=O)(=O)c2ccccc2)C(Cl)=C1Cl)c1ccccc1 | 46.4% | 79.4% | 69% | 73.8% | 91.9% | 102% | 130% | 93.2% | 65.3% | 88.9% | 86.6% | 101% | 39.7% | 53.8% | 25.4% | 122% | 96.2% | –
COc1ccc(C(=O)/C=C/c2ccccc2)cc1S(N)(=O)=O | 13.4% | 64.9% | 46.2% | 101% | 86.1% | 116% | 52.4% | 74.4% | 79.3% | 77.6% | 75.2% | – | 25.8% | 25% | 13.4% | 95.2% | 38% | –
COc1ccc(/C=C/C(c2cc(OC)c(OC)c(OC)c2)n2cncn2)cc1O (stereo not given) | 5.67% (active) | 19.9% | 16% | 86.5% | – | 12.7% | 15.7% | 28.5% | – | 34.4% | 36.6% | -33% (active) | 27.6% | 21.2% | 10.5% | 67.7% | 26.7% | 50.5
CCOC(=O)c1cnn(CC(C)O)c1NC(=O)NCc1cccc(F)c1 (stereo not given) | 92.1% | 90.3% | 106% | 107% | – | 101% | 107% | 103% | – | 100% | 101% | – | 102% | 104% | 84% | 94.9% | 106% | 95.5
